Data reported in PMC7819943, “Rice protein-binding microarrays: a tool to detect cis-acting elements near promoter regions in rice”.
In all, about 39,000 sequences were measured (“fluorescence intensity (a.u.)”: median about 4,300, highest 2% from about 39,000 on). Many of the other results were omitted from the sample, so the highest values are more common in it than they were.

Each sequence was assayed against T1, OsSMF1 (Oryza sativa, UniProt Q6ZLB0 1-436) (assay: protein-binding microarray (RPBM); PBS, 2% BSA, 51.3 ng/ul salmon testes DNA, 50 uM zinc acetate, 200 nM TF, 25 C, 1 h; high values mean tight binding). Conditions: protein: recombinant; tags: N-terminal polyhistidine and DsRed monomer fusion (pET32a); chain copies: 2; label: CyDye5-dUTP incorporated in the synthesized complementary strand; 3' TTTTT single-stranded linker to array surface; dsDNA, one strand shown.
T1 sequence: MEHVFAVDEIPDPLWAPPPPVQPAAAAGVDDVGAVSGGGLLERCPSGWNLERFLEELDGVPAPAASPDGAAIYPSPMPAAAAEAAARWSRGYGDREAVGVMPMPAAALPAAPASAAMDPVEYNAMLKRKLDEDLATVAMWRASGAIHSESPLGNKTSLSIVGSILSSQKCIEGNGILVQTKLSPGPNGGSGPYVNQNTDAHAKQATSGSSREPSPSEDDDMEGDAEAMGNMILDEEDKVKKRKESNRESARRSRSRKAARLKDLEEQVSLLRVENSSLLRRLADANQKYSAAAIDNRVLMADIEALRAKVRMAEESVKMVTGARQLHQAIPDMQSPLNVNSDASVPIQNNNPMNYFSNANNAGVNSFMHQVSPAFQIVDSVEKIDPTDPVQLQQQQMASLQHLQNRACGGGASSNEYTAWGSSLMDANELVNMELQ
In short: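 Transcription factors, each fused N-terminally to a polyhistidine tag and DsRed, were expressed in E. coli BL21-CodonPlus and purified on Ni–NTA. A custom Agilent array was made double-stranded by primer extension with Cy5-dUTP and blocked with 2% BSA. It was incubated with 200 nM protein in PBS, 2% BSA, salmon testes DNA and 50 µM zinc acetate at 25 °C for 1 h, then washed. The binding signal is per-feature fluorescence intensity (arbitrary units) read on an Axon 4000B scanner.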

With “TGACCGGCGCAGCTCGCGCCACGTCACCCGCACGCGCCGCCGGAGTCACCTAGTGCAG” as the sequence, how does the binding signal read?
Its binding signal is 8600 fluorescence intensity (a.u.).

“GATCCAACACGTGTCCCCTACCCACGACACGTGGCAACCCCGGAGTCACCTAGTGCAG” was tested. Which binding signal did it give?
The binding signal was 36500 fluorescence intensity (a.u.).

How did the binding signal turn out when “AGTAGAGAGATCTTGACAAAGTCATCGGTGATGAAGTCGACGGAGTCACCTAGTGCAG” was run?
Its binding signal is 3570 fluorescence intensity (a.u.).

“ACGGGCTCGTCGAGCTGCTCTGGTGCAATGGCCACGTCATCGGAGTCACCTAGTGCAG” was tested. Which binding signal did it give?
The binding signal was 28400 fluorescence intensity (a.u.).

With “GGATTGACGGGGACGCGGTGGTGGCGCCAACGGATGGACGCGGAGTCACCTAGTGCAG” as the sequence, how does the binding signal read?
Its binding signal is 6220 fluorescence intensity (a.u.).

With “GTCCAGCCTCCTCCTCCGCTGACCTCCTCGCGGTCTTCTCCGGAGTCACCTAGTGCAG” as the sequence, how does the binding signal read?
Its binding signal is 4520 fluorescence intensity (a.u.).

“CAGGTGTGTCCATTGAATTGAATTGAATTGAAACTATTGACGGAGTCACCTAGTGCAG” was tested. Which binding signal did it give?
The binding signal was 60900 fluorescence intensity (a.u.).

“TTGAGTCAGTAGTGTTGACAACGGTCAAGGTGCCACGTCACGGAGTCACCTAGTGCAG” was tested. Which binding signal did it give?
The binding signal was 26100 fluorescence intensity (a.u.).

“TGCCACGTCAGCGAAAACCACCATCTAAACCACCGCCATGCGGAGTCACCTAGTGCAG” was tested. Which binding signal did it give?
The binding signal was 7960 fluorescence intensity (a.u.).

How did the binding signal turn out when “CAACCAAGCAAGCGGCAGCAGAGCGCGAGTCATGCGACCCCGGAGTCACCTAGTGCAG” was run?
The binding signal was 3180 fluorescence intensity (a.u.).

“GATTGCAGCCGCCGCCTGCGTCGGTCCAGTCACCATTGGCCGGAGTCACCTAGTGCAG” was tested. Which binding signal did it give?
The binding signal was 6870 fluorescence intensity (a.u.).

Which binding signal does the source give for “AGAGGGGAGGAAGAAGGAAGGAGAGATGGGTCCGACATGTCGGAGTCACCTAGTGCAG” here?
Its binding signal is 26900 fluorescence intensity (a.u.).

For “ACCAAAATTCTCATATCTCTCAACTAAACAAAACTCTTAACGGAGTCACCTAGTGCAG”, which binding signal is on record?
Its binding signal is 3300 fluorescence intensity (a.u.).

Which binding signal does the source give for “AAATTGAGTTGAAAATTTTCAAATCTCGACTTGAAAGTTTCGGAGTCACCTAGTGCAG” here?
The binding signal was 21800 fluorescence intensity (a.u.).

For “AGAACCTTCCGCGCTTCCGTGCTCCCCACCGCCACCTCGCCGGAGTCACCTAGTGCAG”, which binding signal is on record?
The binding signal was 3430 fluorescence intensity (a.u.).

“GTCACCGAAGGCGATTAAGGGACAAGCTATAGCTGATTTTCGGAGTCACCTAGTGCAG” was tested. Which binding signal did it give?
Its binding signal is 46100 fluorescence intensity (a.u.).

“CAGTTACGCGCCGTGCCTACCCGTGTATCACCGCGATGAGCGGAGTCACCTAGTGCAG” was tested. Which binding signal did it give?
Its binding signal is 3270 fluorescence intensity (a.u.).

“ATGCAAAAGATATATAGGCTTGTTTTACTGAAGGTGGCTTCGGAGTCACCTAGTGCAG” was tested. Which binding signal did it give?
The binding signal was 39100 fluorescence intensity (a.u.).

“GAATTGCCACGTAAGCACCACGTCAGTGCCATGTCAGATGCGGAGTCACCTAGTGCAG” was tested. Which binding signal did it give?
The binding signal was 52400 fluorescence intensity (a.u.).

“TCCTTGTCGCGCTGCCATCGCCACCCAATGCCATCGAGCTCGGAGTCACCTAGTGCAG” was tested. Which binding signal did it give?
The binding signal was 49600 fluorescence intensity (a.u.).

Which binding signal does the source give for “GTCATGGATCAAATCATCATGTATATCATCCGTCGTCGTGCGGAGTCACCTAGTGCAG” here?
Its binding signal is 3180 fluorescence intensity (a.u.).

How did the binding signal turn out when “TGCGATTTTAGACGATTATCGTGCGATTATCACGGTTATCCGGAGTCACCTAGTGCAG” was run?
Its binding signal is 3360 fluorescence intensity (a.u.).

Which binding signal does the source give for “CATGTCAGGACGCCACGTCATCATGCTCTCTCTTTCCCCTCGGAGTCACCTAGTGCAG” here?
The binding signal was 33600 fluorescence intensity (a.u.).
